Compound activity deposited in PubChem by National Center for Advancing Translational Sciences (NCATS).
mIDH1 inhibitor – inhibitors of human mutant IDH1 R132H | O75874 | IDH1-R132H enzyme, NADPH consumption, diaphorase/resazurin fluorescence | Potency, µM (series often up to 76.6 µM), for the others: top-dose activity change, negative = inhibition, most hits filed as inhibitors | 0.093% of 390,000 active; further: on the % scale 0 is the no-effect control and ±100 the full control effect; nearly all actives have a fitted effect of over 65% in size
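IDH1-R132H (0.5 ug/mL) preincubated 30 min with compound, then NADPH (0.016 mM) and alpha-KG (2 mM) added; 80 min at RT, pH 7.5. Remaining NADPH coupled via diaphorase/resazurin to fluorescence (540/590 nm); concentration-response curves normalized to no-enzyme control.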
GLP1R inv ag – inverse agonists of human GLP-1 receptor; HEK293 GLP-1R CRE-luciferase, luminescence, 24 h; GLP-1R form is constitutively active; 1.6% of 410,000 active; AID 624417; Potency, µM (series often up to 38.3 µM), without a hit: at the highest dose activity change, negative = inhibition, usual class: inhibitors; P43220; further: on the % scale 0 is the no-effect control and ±100 the full control effect; nearly all actives have a fitted effect of over 55% in size
Target sequence (P43220 whole entry, looked up): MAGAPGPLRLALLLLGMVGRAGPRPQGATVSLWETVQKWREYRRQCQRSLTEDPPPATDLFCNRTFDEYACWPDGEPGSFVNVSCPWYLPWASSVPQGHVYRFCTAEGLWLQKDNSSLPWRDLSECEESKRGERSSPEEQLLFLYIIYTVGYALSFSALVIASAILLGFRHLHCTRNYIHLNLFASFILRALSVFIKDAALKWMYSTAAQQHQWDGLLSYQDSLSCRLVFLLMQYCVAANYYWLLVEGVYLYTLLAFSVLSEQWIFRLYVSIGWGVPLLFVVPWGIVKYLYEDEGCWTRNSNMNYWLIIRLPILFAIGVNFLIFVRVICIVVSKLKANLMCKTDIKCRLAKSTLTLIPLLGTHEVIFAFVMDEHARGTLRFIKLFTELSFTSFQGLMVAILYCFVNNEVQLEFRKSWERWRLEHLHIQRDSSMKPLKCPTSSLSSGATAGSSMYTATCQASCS
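Seeding at 200 cells/uL, 12 h culture, 24 hr compound treatment, then luciferase reagent and a luminescence read; cells are HEK293 stably expressing a constitutively active GLP-1R plus cAMP-responsive luciferase.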
rTrxR1 inhibitor – rat TrxR1 inhibition; O89049; recombinant rTrxR1, NADPH fluorescence consumption, selenite substrate; Potency, µM (series often up to 114 µM), inactives show at the top dose activity change, negative = inhibition, actives largely listed as inhibitors; 1% of 390,000 active; further: on the % scale 0 is the no-effect control and ±100 the full control effect; nearly all actives have a fitted effect of over 65% in size
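Rat TrxR1 (90 nM in the dispensed reagent) was pre-reduced with 400 uM NADPH for 5 min at room temperature, then incubated with compound for 15 min. After 400 uM selenite was added, NADPH fluorescence (Ex 340/Em 450 nm) was followed for 8 min.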
TrxR1 substrate – is turned over as a substrate by rat TrxR1. O89049. purified TrxR1 substrate turnover, NADPH consumption readout. Potency, µM (highest dose often 114 µM), for the others: at the highest dose activity change, negative = substrate turnover. 0.01% of 390,000 active. AID 588456; further: on the % scale 0 is the no-effect control and ±100 the full control effect; nearly all actives have a fitted effect of over 50% in size
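Rat TrxR1, dispensed at 90 nM, was prereduced with 400 uM NADPH (final) for 5 min at ~22 deg C, then incubated with compound 15 min before 400 uM selenite. A first-read NADPH fluorescence drop versus no-compound background flagged substrates.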
HEK293 tox – cytotoxicity counter-screen for GLP-1 receptor inverse agonists. 0.13% of 410,000 active. HEK293 cAMP-luciferase reporter cells, luminescence, 24 h. AID 624418. Potency, µM (top dose mostly 38.3 µM), without a hit: at the highest dose activity change, negative = inhibition, actives largely listed as inhibitors;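 further: loss of luciferase light is scored as toxicity; on the % scale 0 is the no-effect control and ±100 the full control effect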
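Step one: seed cells (200 cells/uL, DMEM with 10% Nu serum, 1% pen-strep). Step two: 12-hour incubation at 37 deg C. Step three: pin 23 nL compound, incubate 24 hr. Step four: add luciferase reagent, read luminescence 12 min later.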
GLP-1R agonist – agonists of human GLP-1 receptor; P43220; HEK293 GLP-1R CRE-luciferase, luminescence, 4-6 h; cells express a hypersensitive GLP-1R form; Potency, µM (titrated, usually from 45.6 µM), for the others: top-dose activation, hits mostly activators; 0.007% of 380,000 active; AID 624172; further: % of control where 0% means no effect
Numbers without * were called inactive; i = inactive; ? = inconclusive; . = no result given; ! = a repeat was not active; [ ] = remark or other dose. The list is not random: actives were taken first. Their share in the collection is about 2.7%. The call rests on the fitted dose curve; in most records, active means well fitted curve in the direction sought with a large enough effect; inconclusive means small, poorly fitted or top-dose-only effect, or another doubt; inactive means no such curve, though single readings can be large; an effect the other way counts as inactive or inconclusive. Potency means the concentration at half of the fitted maximal effect.

SMILES	mIDH1 inhibitor	GLP1R inv ag	rTrxR1 inhibitor	TrxR1 substrate	HEK293 tox	GLP-1R agonist
CCc1ccccc1NC(=O)CN1C(=O)COc2ccc(S(=O)(=O)Nc3ccccc3)cc21	1%	-16%	-7%	-13%	-8%	0%
Cc1cccc(Cn2cc3c(=O)n(CC(=O)Nc4cccc(C)c4C)nc-3c3cc(F)ccc32)c1	-9%	-14%	2%	-3%	0%	.
Cc1ccc(NC(=O)C(c2ccccc2)N2Cc3ccccc3C2=O)cc1Cl (configuration not stated)	7%	0%	-1%	-9%	1%	.
Clc1ccc(C2CC(c3ccco3)n3ncnc3N2)cc1Cl (configuration not stated)	10%	10µM*	?	-9%	-16%	5%
CN(C)CCNC(=O)C(c1ccccc1)c1ccccc1	-2%	-10%	21%	0%	-39%	-1%
COc1ccc(Cn2c(C(=O)O)c(CNCCc3ccccc3Cl)c3ccc(C)cc32)cc1	-5%	?	34%	1%	-6%	.
Cc1ccccc1-n1c(C)nnc1SC(C)C(=O)NCc1ccco1 (configuration not stated)	.	.	7%	2%	.	.
O=C(Nc1ccccc1Br)N1CCC(CN2CCCC2)CC1	-3%	8%	17%[57.1 µM]	0%[57.1 µM]	10%	.
COc1ccc2nc(NC(=O)c3nc(S(=O)(=O)Cc4ccccc4)ncc3Cl)sc2c1	0%	?	-7%	-4%	?	.
CN(C)CCNc1nccc(N2CCN(C)CC2)n1	.	.	12%	0%	.	.
Brc1ccc(Nc2c3c(nc4nncn24)CCC3)cc1	.	-16%	22µM*	5%	1%	.
COc1ccc(CNc2nc(-c3ccc(OC)cc3)cc(C(F)(F)F)n2)cc1	9%	6.3µM*	1%	5%	31%	-1%
CC(C)CC(O)(CC(C)C)C(=O)NNc1ccccc1	7%	5.6µM*	6%[57.1 µM]	16%[57.1 µM]	-15%	-8%
COc1ccc(F)cc1S(=O)(=O)NCC(c1ccco1)S(=O)(=O)c1ccc(F)cc1 (configuration not stated)	-7%	-19%	0.89µM*	-6%[57.1 µM]	-2%	.
O=S(=O)(c1ccccc1)c1nc(-c2ccccc2F)oc1N1CCOCC1	-1%	1%	13%	0%	0%	.
CCCCCCC[C@@H](C/C=C/CCC(=O)N(C)C/C(=C/Cl)C/C(=C\C(=O)N1C[C@H](O)CC1=O)OC)OC	9%	11µM*	-14%	-19%	-19%	4%
O=C(O)c1ccccc1N/N=C\c1ccnc2ccccc12	9%	4.5µM*	0%[57.1 µM]	-8%[57.1 µM]	54%	-40%
Cc1ccc(CNC(=O)c2ccc(CSCc3ccc(Cl)cc3)o2)cc1	15%	10µM*	1%[57.1 µM]	-1%[57.1 µM]	3%	.
COc1ccc(C(C)=O)cc1COC(=O)c1ccc(OCc2c(C)noc2C)cc1	4%	1%	-12%	-1%	-25%	-1%
Cc1ncc2c(c1OC(=O)c1ccccc1)COC(C)(C)OC2	10%	0%	5%	3%	-3%	12%
Cn1nnnc1SC1CC(=O)N(c2ccccc2)C1=O (configuration not stated)	-5%	3%	18µM*	12%[57.1 µM]	2%	-1%
COc1ccc(-c2cc(C(=O)Nc3cccc(O)c3)on2)cc1OC	12%	42%	24%	6%[11.4 µM]	-7%	.
COc1cc(/C=C/c2ccc3ccccc3n2)cc(OC)c1OC	.	.	36%	94%	.	.
CC(=O)N=c1scc(-c2ccccc2)n1-c1cccc(O)c1	-10%	11µM*	-5%	-8%	2%	7%
O=C(CCCCCn1c(=O)c2sccc2n(CC(=O)Nc2cccc(Cl)c2)c1=O)NCc1ccc2c(c1)OCO2	4%	0%	?	1%	5%	.
SMILES	mIDH1 inhibitor	GLP1R inv ag	rTrxR1 inhibitor	TrxR1 substrate	HEK293 tox	GLP-1R agonist
Cc1ccc(CN2CCN(C3CCN(C(=O)c4ccc(C)cc4)CC3)C(=O)C2=O)cc1	-4%	8%	18%[57.1 µM]	3%[57.1 µM]	1%	.
CC(=O)/C=C1\C(=O)N(C)c2ccccc21	.	.	30µM*	20%[57.1 µM]	.	.
COc1ccc(/C=C/C(=O)Nc2ccc3nc4c(c(Nc5ccc(OC)c(OC)c5)c3c2)CCCC4)cc1	4%	8.9µM*	16%	-5%	4.5µM*	.
Cc1cc(C)c(S(=O)(=O)Nc2ccc3c4c(cccc24)CC3)c(C)c1	18%	4.5µM*	-11%	-4%	-33%	5%
Cc1ccc(Oc2c(C(N)=O)cc([N+](=O)[O-])cc2[N+](=O)[O-])cc1	-1%	11µM*	?	0%[57.1 µM]	?	-35%
CC(=NNC(=S)N1CCN(C2CCCCCC2)CC1)c1ccccn1	3%	-70%	?	-3%[11.4 µM]	0.32µM*	6%
COc1cc(-c2nc3cnccn3c2Nc2ccc(C(C)C)cc2)ccc1O	-10%	2%	16%	4%	-13%	1%
CCOC(=O)c1c(NC(=O)c2cc(=O)c3c(C)cc(C)cc3o2)sc2c1CCC2	7%	9%	14%	7%	-2%	.
COc1ccc(S(=O)(=O)n2nc(OC(=O)c3ccncc3)cc2N)cc1	3%	4%	28µM*	2%	-4%	3%
N#Cc1c(SCC(=O)O)nc(N2CCCCC2)c2c1CCCC2	1%	-4%	0%[11.4 µM]	3%[11.4 µM]	-5%	4%
O=C(N/N=C/C=C/c1ccccc1[N+](=O)[O-])c1cccs1	4%	1%	1%	-2%	-11%	-12%
CC1C/C(=C/c2ccncc2)C(=O)/C(=C/c2ccncc2)C1 (configuration not stated)	?	?	14µM*	3%	?	-9%
O=C(O)CC(C(=O)O)N1C(=O)/C(=C/C=C/c2ccco2)SC1=S (configuration not stated)	-1%	4%	20µM*	-26%	-1%	-3%
COC(=O)[C@@]12C[C@@H](CC(=O)NCc3ccccc3)C(=O)N(Cc3ccccc3)C1=CCC(C)(C)C2	.	11µM*	.	.	-19%	.
CCO[C@H]1OC(C(=O)N2CCN(Cc3ccccc3)CC2)=C[C@@H](C2CCCCC2)[C@@H]1CCCO	8%	?	-10%	-4%	-12%	12%
O=C(C1=C(O)C(=O)N(Cc2ccco2)C1c1cccnc1)c1cc2ccccc2o1 (configuration not stated)	-2%	34%	13µM*	-7%	-2%	-21%
O=C(/C=C/c1ccco1)Nc1cccc(S(=O)(=O)N2CCOCC2)c1	0%	37%	-15%[57.1 µM]	4%[57.1 µM]	2%	-7%
Cn1c(CO)cnc1SCC(=O)c1ccc(Cl)cc1	0%	7.1µM*	8%[57.1 µM]	2%[57.1 µM]	-28%	-5%
